Among all 5,500 compounds or so, about 2,000 (36%) were called active. Not shown: some 18% with an inconclusive outcome. No stated cut-off is given here; in the data, active means normalized growth mostly below about 0.91 (no sharp cut-off); inconclusive means no clear call, values can overlap the other calls; inactive means mostly above about 0.92. The list shows a part of the results.
Assay: chemical genetic growth profiling, strain panel (AID 1159580);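 further: tested at 20 µM; growth read once vehicle control cultures reached saturation at 30 °C; 1 = growth at the plate median or of vehicle wells; lower values mean less growth of the strain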
Conditions: S. cerevisiae deletion strains, growth OD

Measured: normalized growth

C[Se]C[C@H](N)C(=O)O
inactive: locus YAL013W, strain DEP1, active compounds read low 0.981 | locus YAL040C, strain CLN3, active compounds read low 1.05 | locus YCL061C, strain MRC1 (second series), active compounds read low 0.983 | locus YDR150W, strain NUM1, active compounds read low 1 | locus YDR363W, strain ESC2, active compounds read low 0.949 | locus YER002W, strain NOP16, active compounds read low 0.984 | locus YNL175C, strain NOP13, active compounds read low 0.953 | locus YNL197C, strain WHI3, active compounds read low 0.981 | locus YNL224C, strain SQS1, active compounds read low 0.97 | locus YNL322C, strain KRE1, active compounds read low 0.981 | locus YOR083W, strain WHI5 (second series), active compounds read low 0.984 | locus YPL241C, strain CIN2, active compounds read low 0.983

From PubChem BioAssay AID1159580 (chemical genetic matrix, 2015)
